{
  "source": "PubChem BioAssay AID1376",
  "about": "(SRMLSC, 2008)",
  "note": "In all, about 220,000 compounds went through this assay and about 530 (0.24%) were called active. No stated cut-off is given here; in the data, active means inhibition above about 13%; inconclusive means no clear call, values can overlap the other calls; inactive means below that. The full list was thinned out, with actives kept by preference. Potency and affinity values are given separately.",
  "data": [
    {"target": "Bifunctional protein GlmU (Mycobacterium tuberculosis (strain ATCC 25618 / H37Rv)) (UniProt P9WMN3)", "sequence (P9WMN3 whole entry, looked up)": "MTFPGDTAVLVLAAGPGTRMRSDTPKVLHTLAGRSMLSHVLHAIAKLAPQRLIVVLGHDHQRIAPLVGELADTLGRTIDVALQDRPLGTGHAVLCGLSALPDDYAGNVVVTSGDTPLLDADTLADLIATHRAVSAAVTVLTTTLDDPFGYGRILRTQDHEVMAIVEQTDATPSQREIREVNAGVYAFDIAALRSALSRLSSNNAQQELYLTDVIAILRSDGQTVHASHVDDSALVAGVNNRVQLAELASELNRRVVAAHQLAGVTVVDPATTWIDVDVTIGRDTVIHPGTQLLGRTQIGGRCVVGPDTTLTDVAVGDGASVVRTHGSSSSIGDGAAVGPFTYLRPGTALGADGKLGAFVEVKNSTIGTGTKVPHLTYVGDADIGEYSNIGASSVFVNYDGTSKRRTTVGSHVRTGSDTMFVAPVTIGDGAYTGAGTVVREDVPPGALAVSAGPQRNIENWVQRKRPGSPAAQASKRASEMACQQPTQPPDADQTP", "assay": "inhibition of mycobacterial GlmU enzyme – biochemical, glucosamine-1-phosphate acetyltransferase (AID 1376);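 further: 0% = complete reaction with vehicle and 100% = reaction without substrate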", "conditions": "M. tuberculosis GlmU acetyltransferase enzyme assay; stronger effect = higher value;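 tested at 30 µM in the primary screen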", "values": [
      {"smiles": "CN1CCN(C(=O)C2=C[C@@H](C3CCCCC3)C[C@@H](OCc3ccc(CO)cc3)O2)CC1", "inhibition": "0.67% (inactive)"},
      {"smiles": "CCCCOc1ccc(NC2=NC3(CCCCC3)N=C(N)N2)cc1", "inhibition": "-13.7% (inactive)"},
      {"smiles": "Cc1ccccc1Nc1nc(N)nc(COC(=O)c2cccn2C)n1", "inhibition": "2.68% (inactive)"},
      {"smiles": "NC(=O)NNC(=S)Nc1cccc2ccccc12", "inhibition": "4.54% (inactive)"},
      {"smiles": "COC(=O)C(C(=O)OC)c1ncccc1[N+](=O)[O-]", "inhibition": "3.41% (inactive)"},
      {"smiles": "O=C(Nc1ccc(N2CCOCC2)cc1)c1ccc2nc(-c3ccco3)c(-c3ccco3)nc2c1", "inhibition": "10.1% (inactive)"},
      {"smiles": "C#CCCOC(=O)N1C2=NC(C(=O)OC)=C(C(=O)OC)[C@@H]3N(CC=C)c4ccccc4[C@]23C[C@H]1C(=O)OC", "inhibition": "-1.18% (inactive)"},
      {"smiles": "COc1cc(C=C2C(=O)c3ccccc3C2=O)ccc1O", "inhibition": "10.6% (inactive)"},
      {"smiles": "CCCCNC(=O)CNC(=S)N(Cc1ccccc1)Cc1cccs1", "inhibition": "4.12% (inactive)"},
      {"smiles": "CCC(C)C1=CC(=Nc2c(C)n(C)n(-c3ccccc3)c2=O)C=C(C(C)CC)C1=O", "note": "(stereo not given)", "inhibition": "-5.03% (inactive)"},
      {"smiles": "Cc1noc(NS(=O)(=O)c2ccc(N/C=C\\C(=O)c3cccs3)cc2)c1C", "inhibition": "13.3% (active)"},
      {"smiles": "CCN(CC)c1ccc(N=Nc2ncn[nH]2)cc1", "inhibition": "-1.86% (inactive)"},
      {"smiles": "O=C(CCc1nc2ccccc2[nH]c1=O)OCc1ccc(S(=O)(=O)N2CCOCC2)cc1", "inhibition": "1.61% (inactive)"},
      {"smiles": "O=C(NNS(=O)(=O)c1ccccc1)c1sccc1-n1cccc1", "inhibition": "-3.8% (inactive)"},
      {"smiles": "CCc1nc(-c2ccccc2)c2ccccn12", "inhibition": "0.63% (inactive)"},
      {"smiles": "CCc1ccc(N(CC(=O)NCc2ccc(F)cc2)C(=O)c2csnn2)cc1", "inhibition": "1.98% (inactive)"},
      {"smiles": "Oc1ccc(N=Nc2nccs2)c(O)c1", "inhibition": "53.5% (active)"},
      {"smiles": "CC1=C(C#N)C(=O)NC(=O)/C1=C/c1ccc(-c2ccc(S(N)(=O)=O)cc2)o1", "inhibition": "14.3% (active)"},
      {"smiles": "CC1CCCCN1CCNC(=O)CN1C(=O)COc2ccccc21", "note": "(stereo not given)", "inhibition": "-1.43% (inactive)"},
      {"smiles": "CCOC(=O)c1[nH]c2ccccc2c1NC(=O)c1ccc2c(c1)OCO2", "inhibition": "-1.52% (inactive)"},
      {"smiles": "COc1cccc2c1OC1(C)CC2NC(=O)N1", "note": "(stereo not given)", "inhibition": "7.2% (inactive)"},
      {"smiles": "CCOc1ncccc1C(=O)N1CCN(C(c2ccccc2)c2ccccc2)CC1", "inhibition": "7.04% (inactive)"},
      {"smiles": "O=C(NCCCN1CCOCC1)c1sc2cc([N+](=O)[O-])ccc2c1Cl", "inhibition": "12.9% (active)"},
      {"smiles": "CCN(CC)C(=O)c1ccc2c(c1)C1C(Cl)C(Sc3ccccc3[N+](=O)[O-])CC1C(C(=O)O)N2", "note": "(stereo not given)", "inhibition": "-0.47% (inactive)"},
      {"smiles": "CSc1ccc(C(=O)C2CCCN(Cc3cnc(SC)nc3)C2)cc1", "note": "(stereo not given)", "inhibition": "-1.56% (inactive)"}
    ]}
  ]
}
